Records with an inconclusive call do not appear. Activity calls are given as the source filed them. Unless noted, calls follow the shape of the dose curve; as a rule, active = well fitted curve in the direction sought with a large enough effect; inconclusive = small, poorly fitted or top-dose-only effect, or another doubt; inactive = no such curve, though single readings can be large; an effect the other way counts as inactive or inconclusive.
How the values were obtained:
[1] = Cytometric Cell-Based qHTS for Inhibitors of the mTORC1 Signaling Pathway in MEF (Tsc2-/-, p53-/-) Cells (AID 2660);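 also: Tsc2 and p53 null MEFs carrying empty vector with compound for 24 h; percent of cells above a phospho-rpS6 to PI ratio cutoff in each well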
Procedure, shortened: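 Readout: Alexa-488 phospho-rpS6 (Ser235/236) intensity divided by PI intensity, thresholded against 7.5 nM rapamycin wells and reported as % positive cells. PI cell count served as the viability measure. Compound exposure was 24 hrs at 37 degree Celsius.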

[2] = High Content Imaging Cell-Based qHTS for Inhibitors of the mTORC1 Signaling Pathway in MEF (Tsc2-/-, p53-/-) Cells (AID 2666); settings: at 38.3 µM (top of the series);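 also: percent of cells scored positive for phospho-rpS6 Ser235/236 immunostaining by imaging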
Procedure, shortened: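 Cells were plated, dosed with compound after 24 hrs, and incubated another 24 hrs at 37 degree Celsius. Fixed cells were immunostained for phospho-rpS6 Ser235/236 and counterstained, and the normalized signal was scored as % active cells against rapamycin and DMSO controls.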

[3] = High Content Imaging Cell-Based qHTS for Inhibitors of the mTORC1 Signaling Pathway in MEF Cells (AID 2667);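 also: Tsc2-/- p53-/- MEFs stably re-expressing wild-type Tsc2 exposed 24 h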
Procedure, shortened: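 Immunofluorescence for rpS6 phosphorylation in MEFs of Tsc2-/-, p53-/- background rescued with WT Tsc2. Compound exposure lasted 24 hrs. Inhibition was scored against rapamycin-treated control wells.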

[4] = Cytometry Cell-Based qHTS for Inhibitors of the mTORC1 Signaling Pathway in MEF cells (AID 2668);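 also: Tsc2-/- p53-/- mouse embryonic fibroblasts stably re-expressing wild-type Tsc2; percent cells positive for phospho-rpS6 Ser235/236 relative to propidium iodide stain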
Procedure, shortened: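 WT MEFs (Tsc2-/-, p53-/- stably re-expressing WT Tsc2) in DMEM + 10% FBS received compounds 24 hrs after plating, for 24 hrs at 37 degree Celsius. Fixed cells stained with Alexa-488 anti-phospho-rpS6 Ser235/236 and propidium iodide; laser-scanning cytometry read-out.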

[5] = target: Ubiquitin carboxyl-terminal hydrolase 2 (Homo sapiens) (UniProt O75604); assay: qHTS Validation Assay for Inhibitors of Ubiquitin-specific Protease USP2a Using CHOP2 as the Reporter (AID 463106)
Chain of Ubiquitin carboxyl-terminal hydrolase 2 (Homo sapiens) (O75604 whole entry, looked up): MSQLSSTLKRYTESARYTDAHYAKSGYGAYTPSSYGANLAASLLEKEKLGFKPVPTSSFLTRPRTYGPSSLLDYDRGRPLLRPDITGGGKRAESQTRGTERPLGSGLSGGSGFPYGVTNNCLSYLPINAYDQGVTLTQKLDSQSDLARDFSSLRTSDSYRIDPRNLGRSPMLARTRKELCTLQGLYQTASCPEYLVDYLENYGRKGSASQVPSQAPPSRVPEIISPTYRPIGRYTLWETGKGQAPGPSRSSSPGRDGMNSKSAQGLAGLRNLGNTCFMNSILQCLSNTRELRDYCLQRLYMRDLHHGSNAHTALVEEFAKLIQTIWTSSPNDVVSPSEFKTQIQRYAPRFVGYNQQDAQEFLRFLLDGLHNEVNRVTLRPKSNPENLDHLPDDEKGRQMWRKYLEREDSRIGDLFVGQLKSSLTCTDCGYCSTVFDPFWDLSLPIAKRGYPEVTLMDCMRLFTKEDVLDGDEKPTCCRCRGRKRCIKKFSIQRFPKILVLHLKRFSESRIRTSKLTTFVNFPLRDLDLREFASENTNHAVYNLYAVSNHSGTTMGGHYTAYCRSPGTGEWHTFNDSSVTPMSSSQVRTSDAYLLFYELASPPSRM
Procedure, shortened: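 10nM USP2 core + cpd, 30min RT; add 25nM Ub-CHOP2/25nM substrate; 60min RT; FI 485/531nm. Buffer Tris pH 8.0, CaCl2, BME, CHAPS. Norm. to NEM = 100% inhibition; time-zero read flags fluorescent artifacts.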

[6] = target: DNA polymerase III PolC-type (Bacillus subtilis (strain 168)) (UniProt P13267); assay: qHTS Validation Assay for the Inhibitors of DNA Replication in Gram-Positive Bacteria (AID 485295);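 also: PicoGreen fluorescence of double-stranded DNA made on primed circular M13 template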
Chain of DNA polymerase III PolC-type (Bacillus subtilis (strain 168)) (P13267 whole entry, looked up): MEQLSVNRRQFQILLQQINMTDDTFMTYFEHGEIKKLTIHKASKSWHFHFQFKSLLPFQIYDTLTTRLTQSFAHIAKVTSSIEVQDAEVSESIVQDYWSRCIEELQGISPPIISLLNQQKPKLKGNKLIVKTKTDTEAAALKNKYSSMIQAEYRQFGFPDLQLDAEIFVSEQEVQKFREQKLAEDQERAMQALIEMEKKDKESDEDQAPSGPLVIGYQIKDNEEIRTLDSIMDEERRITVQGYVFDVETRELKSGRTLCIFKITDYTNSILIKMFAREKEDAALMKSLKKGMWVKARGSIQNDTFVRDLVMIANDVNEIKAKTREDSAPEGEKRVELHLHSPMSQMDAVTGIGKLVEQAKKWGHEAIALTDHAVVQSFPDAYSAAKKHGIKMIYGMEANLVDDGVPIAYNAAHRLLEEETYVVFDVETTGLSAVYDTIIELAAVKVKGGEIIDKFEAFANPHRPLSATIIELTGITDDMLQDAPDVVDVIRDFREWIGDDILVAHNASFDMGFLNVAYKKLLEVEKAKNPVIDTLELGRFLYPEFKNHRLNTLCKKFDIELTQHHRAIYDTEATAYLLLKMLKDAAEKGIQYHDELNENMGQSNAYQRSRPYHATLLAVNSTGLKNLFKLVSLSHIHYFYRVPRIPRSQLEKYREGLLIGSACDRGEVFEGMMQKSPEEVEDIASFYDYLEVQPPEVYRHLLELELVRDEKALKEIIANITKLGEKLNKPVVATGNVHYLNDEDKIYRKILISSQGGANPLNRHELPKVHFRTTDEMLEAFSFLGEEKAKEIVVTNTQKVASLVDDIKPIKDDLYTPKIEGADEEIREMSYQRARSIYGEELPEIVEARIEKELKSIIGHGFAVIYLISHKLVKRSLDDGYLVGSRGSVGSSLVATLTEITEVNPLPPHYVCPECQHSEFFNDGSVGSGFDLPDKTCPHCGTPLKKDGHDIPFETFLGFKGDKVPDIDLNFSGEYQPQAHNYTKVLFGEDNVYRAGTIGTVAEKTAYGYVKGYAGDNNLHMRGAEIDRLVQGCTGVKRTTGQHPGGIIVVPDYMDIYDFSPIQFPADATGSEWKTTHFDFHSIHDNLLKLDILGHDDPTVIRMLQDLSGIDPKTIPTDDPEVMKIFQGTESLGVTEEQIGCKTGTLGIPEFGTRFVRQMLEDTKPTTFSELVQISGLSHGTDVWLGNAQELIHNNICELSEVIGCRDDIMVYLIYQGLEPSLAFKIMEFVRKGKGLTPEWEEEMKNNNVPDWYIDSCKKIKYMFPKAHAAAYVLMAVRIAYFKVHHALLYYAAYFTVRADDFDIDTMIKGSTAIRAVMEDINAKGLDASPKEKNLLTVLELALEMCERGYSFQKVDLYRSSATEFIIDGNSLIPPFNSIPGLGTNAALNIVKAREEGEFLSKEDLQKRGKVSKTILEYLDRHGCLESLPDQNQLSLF
Procedure, shortened: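 Reconstituted B. subtilis holoenzyme (Pol III, beta clamp, SSB, primase) was preincubated with compound at room temperature, then given single-stranded circular M13Gori plus dNTPs and NTPs. EDTA-containing PicoGreen stopped the reaction, and dsDNA product was read by fluorescence.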

[7] = target: Tumor susceptibility gene 101 protein (Homo sapiens) (UniProt Q99816); assay: qHTS Validation Assay for Iinhibitors of HIV-1 Budding by Blocking the Interaction of PTAP/TSG101 (AID 485342; calls by dose curve)
Chain of Tumor susceptibility gene 101 protein (Homo sapiens) (Q99816 whole entry, looked up, the tested form may be a part): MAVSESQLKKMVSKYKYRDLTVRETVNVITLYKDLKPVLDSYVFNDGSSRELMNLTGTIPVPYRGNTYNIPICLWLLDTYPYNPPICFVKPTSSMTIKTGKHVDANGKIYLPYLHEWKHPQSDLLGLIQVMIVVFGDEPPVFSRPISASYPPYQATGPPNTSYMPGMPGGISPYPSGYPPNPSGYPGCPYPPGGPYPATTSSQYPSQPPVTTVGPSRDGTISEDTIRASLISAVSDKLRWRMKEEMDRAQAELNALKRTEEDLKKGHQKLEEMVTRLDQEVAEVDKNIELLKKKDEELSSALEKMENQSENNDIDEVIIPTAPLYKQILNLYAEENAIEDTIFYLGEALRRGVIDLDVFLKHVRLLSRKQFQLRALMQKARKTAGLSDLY
Procedure, shortened: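 Tsg101 binding domain (10 uM final) in pH 7.5 HEPES/NaCl/Tween 20/EDTA/TCEP buffer was mixed with pin-transferred compounds, then FITC-labeled PTAP peptide (50 nM final) was added; after 20 min at r.t., fluorescence polarization was read.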

[8] = target: Beta-2 adrenergic receptor (Homo sapiens) (UniProt P07550); assay: qHTS validation assay of beta-arrestin-biased ligands of beta2-adrenergic receptor (AID 485366)
Procedure, shortened: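 Tango cells (recombinant beta2-AR with recombinant beta-arrestin; recruitment releases tTA driving luciferase) were treated with compounds titrated up to 46 microM for 18 hr at 37 degrees C. Luminescence gave %Activity, and concentration-response curves were curve-classified.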

[9] = target: ATP-dependent 6-phosphofructokinase (Trypanosoma brucei brucei) (UniProt O15648); assay: qHTS Validation Assay to Find Inhibitors of T. brucei phosphofructokinase (AID 485368)
Chain of ATP-dependent 6-phosphofructokinase (Trypanosoma brucei brucei) (O15648 whole entry, looked up): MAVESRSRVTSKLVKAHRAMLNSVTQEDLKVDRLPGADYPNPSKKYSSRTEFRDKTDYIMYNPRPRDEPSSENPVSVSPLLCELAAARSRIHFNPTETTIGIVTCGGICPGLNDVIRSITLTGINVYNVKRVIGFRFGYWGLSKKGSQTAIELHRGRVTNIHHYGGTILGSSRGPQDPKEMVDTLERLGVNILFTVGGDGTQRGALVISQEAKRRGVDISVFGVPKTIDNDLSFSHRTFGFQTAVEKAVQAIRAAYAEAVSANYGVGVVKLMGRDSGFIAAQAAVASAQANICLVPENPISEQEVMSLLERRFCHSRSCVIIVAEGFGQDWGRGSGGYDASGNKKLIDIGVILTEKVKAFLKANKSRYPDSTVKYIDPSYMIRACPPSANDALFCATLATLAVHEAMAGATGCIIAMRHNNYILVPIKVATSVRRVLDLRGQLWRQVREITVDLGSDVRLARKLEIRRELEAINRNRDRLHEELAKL
Procedure, shortened: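 Compounds (up to 57 uM, titration series) were pinned into substrate buffer, then 1.25 nM PFK added; after 45 min at room temperature, ADP product was quantified by ADP-Glo luminescence and concentration-response curves fitted.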

[10] = target: Thioredoxin reductase 1, cytoplasmic (Rattus norvegicus) (UniProt O89049); assay: qHTS Assay for Substrates of Mammalian Selenoprotein Thioredoxin Reductase 1 (TrxR1) (AID 488772);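 also: NADPH fluorescence in the first read after selenite addition and not the 8 min delta; a drop in NADPH fluorescence below the no-compound background marks a TrxR1 substrate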
Chain of Thioredoxin reductase 1, cytoplasmic (Rattus norvegicus) (O89049 whole entry, looked up): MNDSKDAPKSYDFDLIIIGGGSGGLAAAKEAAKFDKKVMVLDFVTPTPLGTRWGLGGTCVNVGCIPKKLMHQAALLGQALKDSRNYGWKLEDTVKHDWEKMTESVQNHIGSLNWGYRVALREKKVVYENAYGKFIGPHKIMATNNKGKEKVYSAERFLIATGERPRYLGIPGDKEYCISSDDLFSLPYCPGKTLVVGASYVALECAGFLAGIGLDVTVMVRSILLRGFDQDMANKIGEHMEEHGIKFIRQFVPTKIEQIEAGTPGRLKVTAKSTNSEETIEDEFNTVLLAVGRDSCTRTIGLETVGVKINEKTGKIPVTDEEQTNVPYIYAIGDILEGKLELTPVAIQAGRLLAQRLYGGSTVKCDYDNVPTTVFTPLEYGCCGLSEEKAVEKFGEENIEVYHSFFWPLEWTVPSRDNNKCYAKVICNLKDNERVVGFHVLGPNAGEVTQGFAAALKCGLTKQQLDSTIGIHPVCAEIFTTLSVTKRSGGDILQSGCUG
Procedure, shortened: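 Quantitative HTS in Tris-HCl buffer at pH 7.5 with EDTA and Tween-20, using rat TrxR1, 400 uM NADPH and 400 uM selenite (final). A fall in initial NADPH fluorescence relative to background marked substrate behaviour.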

[11] = target: Thioredoxin reductase 1, cytoplasmic (Rattus norvegicus) (UniProt O89049); assay: qHTS Assay for Inhibitors of Mammalian Selenoprotein Thioredoxin Reductase 1 (TrxR1) (AID 488773); settings: Potency: inhibition;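 also: drop in NADPH fluorescence over an 8 min run after selenite addition; nearly all actives have a fitted effect of over 40% in size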
Procedure, shortened: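 Steps: enzyme (90 nM) plus NADPH (400 uM final), 5 min at ~22 deg C; compound added, 15 min; selenite (400 uM final) added; fluorescence followed for 8 min. Concentration-response curves derived from the normalized delta values.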

[12] = target: M-phase phosphoprotein 8 (Homo sapiens) (UniProt Q99549); assay: qHTS Validation Assay for Inhibitors for MPP8 Chromodomain Interactions with Methylated Histone Tails (AID 488949);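 also: AlphaScreen signal from MPP8 chromodomain bound to biotinylated H3K9me3 peptide; top concentration of the series differs between compounds; nearly all actives have a fitted effect of over 55% in size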
Procedure, shortened: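 MPP8 (50 nM) was preincubated with biotinylated H3(1-18)K9me3 peptide (50 nM) in PBS pH 7.4, 0.01% Tween-20 for 30 min at room temperature, then with compounds for 30 min; binding was detected by AlphaScreen.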

[13] = target: D(1A) dopamine receptor (Homo sapiens) (UniProt P21728); assay: HTS Assay for Allosteric Agonists of the Human D1 Dopamine Receptor: Primary Screen for Agonists (AID 488981)
Chain of D(1A) dopamine receptor (Homo sapiens) (P21728 whole entry, looked up): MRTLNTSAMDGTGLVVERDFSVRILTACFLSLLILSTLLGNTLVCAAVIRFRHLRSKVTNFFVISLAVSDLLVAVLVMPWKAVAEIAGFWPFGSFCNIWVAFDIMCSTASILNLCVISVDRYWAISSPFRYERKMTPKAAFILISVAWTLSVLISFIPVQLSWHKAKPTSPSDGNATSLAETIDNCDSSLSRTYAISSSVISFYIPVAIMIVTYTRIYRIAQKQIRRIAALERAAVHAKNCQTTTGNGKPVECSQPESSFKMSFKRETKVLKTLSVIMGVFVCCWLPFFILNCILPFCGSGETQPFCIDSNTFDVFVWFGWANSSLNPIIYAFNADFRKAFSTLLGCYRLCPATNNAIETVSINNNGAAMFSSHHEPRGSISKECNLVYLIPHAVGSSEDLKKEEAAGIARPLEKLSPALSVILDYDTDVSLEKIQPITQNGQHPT
Procedure, shortened: (§1)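 Calcium flux in an inducible, force-coupled HEK293 Trex D1 line (overnight at 30 C): agonist mode is the 180 s kinetic read after compound; potentiator mode is the following 180 s read after dopamine at EC20.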

[14] = target: D(1A) dopamine receptor (Homo sapiens) (UniProt P21728); assay: HTS Assay for Allosteric Agonists of the Human D1 Dopamine Receptor: Primary Screen for Potentiators (AID 488982)
Procedure, shortened: as §1

[15] = target: D(1A) dopamine receptor (Homo sapiens) (UniProt P21728); assay: HTS Assay for Allosteric Agonists of the Human D1 Dopamine Receptor: Primary Screen for Antagonists (AID 488983);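 also: calcium flux response to an EC80 dopamine challenge measured with no-wash dye; nearly all actives have a fitted effect of over 65% in size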
Procedure, shortened: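 Tetracycline-induced HEK293 T-REx cells expressing force-coupled D1 were plated overnight at 30 C, dye-loaded for calcium, and read kinetically. Compounds were pinned in, then an EC80 dopamine challenge followed after 180 s to reveal antagonism.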

[16] = Nrf2 qHTS screen for inhibitors: Validation (AID 493153; active = well fitted inhibition curve with a large enough effect in the main read-out, with a control signal flat, not every such curve was filed as active); settings: viability change: measured here: cytotoxicity max response
Procedure, shortened: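 A549 cells carrying an ARE-driven firefly luciferase reporter, in 5% FBS OPTI-MEM, were treated with compounds in concentration-response for 18-24 h at 37°C. Viability was read by CellTiter-Fluor fluorescence, then Nrf2 activity by luciferase luminescence.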

[17] = qHTS for Inhibitors of Cell Surface uPA Generation: Validation Assay (AID 493164);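 also: RAW 264.7 macrophage cells exposed to compound for 18 h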
Procedure, shortened: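 RAW 264.7, 4000 cells/well, o/n plating; cpd 7-pt 1:5 dilution 2.45 nM–38.3 uM final; 18 h, 37 C/5% CO2; ATP-Lite, 5 s luminescence exposure.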

[18] = target: Peptidyl-prolyl cis-trans isomerase NIMA-interacting 1 (Homo sapiens) (UniProt Q13526); assay: qHTS Validation Assay to Find Inhibitors of Pin1 (AID 504536; active = well fitted inhibition curve with a large enough effect in the polarisation, with a control signal flat, not every such curve was filed as active; the % refers to the polarisation)
Procedure, shortened: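 Fluorescence polarization competition: compounds (titration) displace HiFluor-488-labeled Pin1-1b peptide from Pin1 (0.3 uM final) in pH 7.5 HEPES buffer with DTT, 10 min at room temperature; %Activity normalized to no-enzyme wells, curves fitted.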

[19] = target: Phosphoglycerate kinase, glycosomal (Trypanosoma brucei brucei) (UniProt P07378); assay: qHTS Validation Assay to Find Inhibitors of Phosphoglycerate Kinase (AID 504547)
Procedure, shortened: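 Inhibition of the enzyme is judged by a Kinase-Glo Plus luminescent signal following a one-hour incubation at room temperature. Because 1,3-BPG is unstable, it is made in situ by GAPDH at 100nM final; no-PGK wells define the baseline.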

[20] = target: phosphoglycerate mutase (Leishmania major) (UniProt Q4Q090); assay: qHTS Validation Assay to Find Inhibitors of Phosphoglycerate Mutase (AID 504548)
Procedure, shortened: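 Lm PGAM 1.25nM final; 100 mM TEA pH 7.6, 5 mM MgCl2, 0.01% Tween-20; 45 min RT; Kinase-GloPlus, 10 min; end-point luminescence. Enzyme-free wells as negative controls.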

[21] = target: Ubiquitin carboxyl-terminal hydrolase 1 (Homo sapiens) (UniProt O94782); assay: Inhibitors of USP1/UAF1: Pilot qHTS (AID 504865);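 also: rhodamine fluorescence freed from ubiquitin-rhodamine substrate followed over time; top concentration of the series differs between compounds; nearly all actives have a fitted effect of over 35% in size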
Procedure, shortened: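 USP1/UAF1 complex (1nM) preincubated with compound 15 min at room temperature, then Ub-Rho substrate (150nM final) added. Fluorescence read kinetically at 480/540 nm, 6 reads every 60 seconds. Buffer: 50mM HEPES pH 7.8, 0.5mM EDTA, 0.1 mg/ml BSA, 1mM TCEP, 0.01% Tween-20.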

[22] = qHTS for Inhibitors of ATXN expression: Validation of Cytotoxic Assay (AID 588349)
Procedure, shortened: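 HEK293 cells were dosed with titrated compounds for 72 hr at 37 degrees C. Viability was read by CellTiter Glo luminescence, with intracellular ATP as the marker of cell survival.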

[23] = qHTS for Inhibitors of ATXN expression: Validation (AID 588378); also: nearly all actives have a fitted effect of over 75% in size
Procedure, shortened: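 Luminescence from an ATXN2-FFLuc reporter in HEK293 cells served as read-out after 24 h compound treatment at 37 degrees C; CellTiter-Fluor fluorescence was recorded first to assess viability.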

[24] = target: Glutaminase kidney isoform, mitochondrial (Homo sapiens) (UniProt O94925); assay: qHTS for Inhibitors of Glutaminase (GLS): LOPAC Validation (AID 624146);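 also: glutamate product detected by oxidase and peroxidase coupled Amplex red fluorescence gain; nearly all actives have a fitted effect of over 60% in size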
Chain of Glutaminase kidney isoform, mitochondrial (Homo sapiens) (O94925 whole entry, looked up, canonical isoform): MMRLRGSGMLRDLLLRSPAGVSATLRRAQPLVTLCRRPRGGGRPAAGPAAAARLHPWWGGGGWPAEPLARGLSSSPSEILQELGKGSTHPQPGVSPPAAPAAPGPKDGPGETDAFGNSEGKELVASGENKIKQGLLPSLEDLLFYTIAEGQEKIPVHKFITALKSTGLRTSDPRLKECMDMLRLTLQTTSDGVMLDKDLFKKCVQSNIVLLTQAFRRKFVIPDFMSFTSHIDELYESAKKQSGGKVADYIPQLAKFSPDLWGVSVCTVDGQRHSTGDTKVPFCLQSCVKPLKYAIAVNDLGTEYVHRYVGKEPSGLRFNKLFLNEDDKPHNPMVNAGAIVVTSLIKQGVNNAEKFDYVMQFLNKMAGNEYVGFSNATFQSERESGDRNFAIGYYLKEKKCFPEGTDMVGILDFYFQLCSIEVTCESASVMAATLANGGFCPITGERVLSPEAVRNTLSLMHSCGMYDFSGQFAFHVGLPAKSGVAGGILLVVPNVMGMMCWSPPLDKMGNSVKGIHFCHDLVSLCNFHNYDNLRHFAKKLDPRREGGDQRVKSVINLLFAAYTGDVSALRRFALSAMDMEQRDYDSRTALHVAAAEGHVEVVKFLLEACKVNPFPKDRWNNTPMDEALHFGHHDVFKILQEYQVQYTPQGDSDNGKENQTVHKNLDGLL
Procedure, shortened: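 Human kidney-isoform GLS in 45 mM KH2PO4 pH 8.2, 0.02% Tween-20, with compound, started with 1mM L-Glutamine (added stock). Glutamate oxidase/HRP/Amplex red coupled fluorescence read at start and after 30 min at RT.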

[25] = qHTS of Trypanosoma Brucei Inhibitors: LOPAC Validation (AID 624147)
Procedure, shortened: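 ADP (130 uM final) triggers the TbPYK reaction after compound addition; incubation is 45 min at room temperature. Kinase-Glo Plus is then added and luminescence imaged. Normalized data are fitted to concentration-effect curves.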

[26] = target: Glucagon-like peptide 1 receptor (Homo sapiens) (UniProt P43220); assay: qHTS of GLP-1 Receptor Agonists: LOPAC Validation (AID 624148);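 also: luminescence from a luciferase reporter switched on by cAMP; higher luminescence signal means agonism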
Chain of Glucagon-like peptide 1 receptor (Homo sapiens) (P43220 whole entry, looked up): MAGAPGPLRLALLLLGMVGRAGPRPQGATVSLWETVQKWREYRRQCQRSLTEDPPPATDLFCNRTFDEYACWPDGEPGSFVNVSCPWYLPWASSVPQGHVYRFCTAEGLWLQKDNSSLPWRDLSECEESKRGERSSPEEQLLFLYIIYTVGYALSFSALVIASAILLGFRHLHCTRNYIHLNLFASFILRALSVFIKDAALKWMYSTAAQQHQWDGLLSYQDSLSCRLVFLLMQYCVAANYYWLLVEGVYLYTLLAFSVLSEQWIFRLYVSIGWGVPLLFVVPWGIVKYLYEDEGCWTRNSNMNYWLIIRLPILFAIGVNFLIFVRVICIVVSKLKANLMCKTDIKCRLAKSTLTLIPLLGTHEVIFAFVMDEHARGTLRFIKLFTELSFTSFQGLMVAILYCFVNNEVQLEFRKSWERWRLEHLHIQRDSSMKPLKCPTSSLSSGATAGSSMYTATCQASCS
Procedure, shortened: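 Agonism scored as increased luciferase luminescence driven by cAMP in HEK293 clones carrying GLP-1R. Cells settled 12 hours, received compound for 4-6 hr at 37 deg C, 5% CO2, and were read after 12 min detection reagent at RT.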

[27] = qHTS of Nrf2 Activators: LOPAC Validation (AID 624149)
Procedure, shortened: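 AREc32 cells carrying an ARE-driven firefly luciferase were grown overnight in OPTI-MEM with 5% FBS, then exposed to compounds for 24 hr at 37 deg C. Luciferase signal was read after 30 min with Steady-Glo at RT.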

[28] = HTS Assay for Allosteric Antagonists of the Human D2 Dopamine Receptor: Hit Validation in HTRF (AID 624455);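 also: stable D1 dopamine receptor cell line scored for blocking the D1 response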
Procedure, shortened: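 Hits were examined in an HTRF assay using cells stably expressing the D1 dopamine receptor, scoring inhibition of the D1-mediated response. The preceding primary screen tracked calcium flux after an EC80 dopamine addition in force-coupled, inducible Hek293 Trex D2 cells.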

[29] = qHTS for compounds that reverse cellular toxicity of Amyloid beta (A-beta) peptide in yeast: LOPAC Validation Assay (AID 720559)
Procedure, shortened: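 Yeast cells expressing toxic A-beta were combined with pinned compounds in growth medium and incubated 48 hr at 30 C. Growth was read as absorbance at 600 nm and normalized to DMSO and to an equimolar FeCl3/clioquinol positive control.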

C[C@H](Cc1ccccc1)Nc1ncnc2c1ncn2[C@@H]1O[C@H](CO)[C@@H](O)[C@H]1O
6.66%: viability change [16]
inactive: outcome [1] | outcome [2] | Potency [3] | Potency [4] | Potency [5] | Potency [6] | outcome [7] | outcome [8] | Potency [9] | outcome [10] | Potency [11] | Potency [12] | outcome [13] | outcome [14] | outcome [15] | outcome [16] | outcome [17] | Potency [18] | Potency [19] | outcome [20] | Potency [21] | Potency [22] | Potency [23] | Potency [24] | outcome [25] | outcome [26] | outcome [27] | outcome [28] | outcome [29]
